Assay outcomes from PubChem.
Rows were chosen to be rich in hits. Some 2.4% of all compounds tested hit in one or more screens of this group.
D2 PAM-1: HTS Assay for Positive Allosteric Modulators of the Human D2 Dopamine Receptor: Primary Screen for Potentiators; D(2) dopamine receptor (Homo sapiens), P14416; HEK293 T-REx D2, calcium flux, EC20 dopamine potentiation; potentiation, % at 10 µM; hit rate 0.34% among 340,000; AID 485347, 2010;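 active means potentiation over 3 SD above the plate norm, cut at about 30% in these data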; further: 0% is about no effect
Target sequence (P14416 whole entry, looked up): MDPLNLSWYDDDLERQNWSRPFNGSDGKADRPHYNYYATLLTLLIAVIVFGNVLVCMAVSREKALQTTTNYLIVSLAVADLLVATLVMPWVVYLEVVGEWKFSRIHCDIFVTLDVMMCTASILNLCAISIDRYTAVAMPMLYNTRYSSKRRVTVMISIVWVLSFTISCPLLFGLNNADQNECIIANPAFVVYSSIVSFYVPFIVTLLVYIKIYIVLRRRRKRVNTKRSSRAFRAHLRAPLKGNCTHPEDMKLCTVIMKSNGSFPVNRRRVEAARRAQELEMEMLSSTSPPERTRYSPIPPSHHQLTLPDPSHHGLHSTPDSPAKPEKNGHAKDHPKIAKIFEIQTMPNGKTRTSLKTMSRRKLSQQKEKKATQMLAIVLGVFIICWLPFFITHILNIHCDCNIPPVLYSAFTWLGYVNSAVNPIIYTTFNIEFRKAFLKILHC
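Calcium flux readout, no-wash dye, 1 read/s. Inducible HEK293 Trex D2 line, overnight 30 C. Compound alone 180 s (agonist flags), then EC20 dopamine, another 180 s to score potentiation.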
D2 ag-1: HTS Assay for Allosteric Agonists of the Human D2 Dopamine Receptor: Primary Screen for Agonists; AID 485358, 2010; D(2) dopamine receptor (Homo sapiens), P14416; HEK293 T-REx D2 cells, calcium flux agonist mode; activation, % at 2 µM; hit rate 0.53% among 340,000;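 active means activation over 3 SD above normal in the single-dose calcium agonist read, cut at about 30% in these data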; further: 0% is about no effect
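In this primary screen, compounds producing a positive calcium signal within 180 s of addition to tetracycline-induced, force-coupled HEK293 Trex D2 cells are flagged; cells are dye-loaded with a no-wash calcium kit beforehand.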
D2 ag-2: Beta-Arrestin HTS for Positive Allosteric Modulators of the Human D2 Dopamine Receptor: Agonists; activation, % (test concentration not listed); hit rate 0.084% among 360,000; DiscoveRx PathHunter D2 beta-arrestin, luminescence, 90 min; 100% = 57 uM dopamine signal; in the data active means activation above about 40%; inconclusive means between about 15% and that limit
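DiscoveRx PathHunter D2 beta-arrestin cells (2,100/well) attached overnight, then compound-stimulated 90 min at 37 C in HBSS/10 mM HEPES/0.1% Tween-20 buffer; beta-galactosidase complementation read by luminescence after 1 h at ambient temperature. Dopamine 57 uM final (EC100) as control.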
D2 PAM-2: Beta-Arrestin HTS for Positive Allosteric Modulators of the Human D2 Dopamine Receptor: Potentiators; D(2) dopamine receptor (Homo sapiens), P14416; AID 624464, 2012; DiscoveRx D2 beta-arrestin cells, luminescence, 90 min; 100% = 57 uM dopamine signal; potentiation, % (concentration not given with the values); hit rate 0.23% among 360,000; in the data active means potentiation above about 50%; inconclusive means mostly about 30% to 49%
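D2 cells co-treated with compound plus 50 nM dopamine (EC20) for 90 min at 37 deg C to detect potentiation. Beta-arrestin recruitment was read as enzyme-fragment luminescence after 1 h at ambient temperature. Full response was set by 57 uM dopamine.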
D2 antagonist: HTS Assay for Allosteric Antagonists of the Human D2 Dopamine Receptor: Primary Screen for Antagonists. D(2) dopamine receptor (Homo sapiens), P14416. HEK293 TREx D2 cells, calcium flux, dopamine EC80. inhibition, % at 10 µM. hit rate 2% among 340,000; in the data active means inhibition above about 30%; inactive means below that, where a call was filed; further: 0% is about no effect
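Compounds are added to dye-loaded, induced HEK293 T-REx cells coupled to calcium release via D2; after a 3 min kinetic read an EC80 dopamine stimulus is given and fluorescence is recorded for 3 more min.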
Active calls of the source: *; ? = inconclusive; . = not tested or not shown.

SMILES	D2 PAM-1	D2 ag-1	D2 ag-2	D2 PAM-2	D2 antagonist
Cc1ccc(NC(=O)CN2C(=O)CCc3cc(S(=O)(=O)N4CCCCC4)ccc32)cc1N(C)C	-10	5	.	.	.
COc1cccc(NC(=O)CN(C)C(=O)c2cccc(NS(=O)(=O)c3ccccc3)c2)c1	-10	0	0	-2	32*
Cc1cccc(C)c1OCC(=O)Nc1c(C(=O)c2ccc(Br)cc2)oc2ccccc12	10	0	.	.	.
COc1ccc2c(c1)-c1ccccc1S(=O)(=O)N2C	-18	0	1	-13	34*
O=C(NC1=C(Nc2ccc(F)cc2)C(=O)c2ccccc2C1=O)c1ccc(Cl)cc1	-1	0	10	70*	-4
O=C(/C=C/c1ccccc1Cl)NC1CCCCC1	-5	0	0	-6	-9
COc1ccc(NC(=O)CSc2c(C(C)C)cnc3c2c(=O)n(C)c(=O)n3C)c(OC)c1	12	0	.	.	.
Cc1cc(=O)n2[nH]c(C)c(-c3ccc(Cl)cc3)c2n1	-26	-2	-1	-24	46*
COc1ccc(CCNS(=O)(=O)c2cc3c4c(c2)CC(=O)N4CCC3)cc1	-4	0	-3	-4	35*
CCOc1cccc(-c2c(C(=O)N/N=C/c3sccc3C)nnn2-c2nonc2N)c1	5	1	2	-6	3
Cc1ccc(SCC(=O)NC(C)(C)C)cc1	1	0	0	-3	37*
CC1CN(S(=O)(=O)c2ccc(F)cc2)C(C)N1C(=O)N1CCOCC1 (configuration not stated)	-11	0	-1	2	32*
O=C(NCCc1ccccc1)C1CCN(Cc2cc3ccccc3n2Cc2ccccc2)CC1	3	0	.	.	.
CC(=O)N1CCN(C(=O)c2cc(S(=O)(=O)N3CCN(c4ccccc4)CC3)ccc2Cl)CC1	49*	0	-4	?	5
O=C(N/N=C\c1c(O)ccc2ccccc12)c1cncc(Br)c1	0	66*	-2	0	8
CCOCc1c(C(=O)N2CCN(CC(=O)Nc3ccc(F)cc3)CC2)oc2ccccc12	-12	0	-4	4	72*
O=C(CNC(=O)c1ccccc1)N/N=C/c1cn[nH]c1-c1ccccc1	-2	9	1	-6	9
Fc1ccc(N/N=C2/CC(c3ccccc3)Oc3ccccc32)c(F)c1 (configuration not stated)	-4	0	14	82*	3
O=C(Nc1ccc2c(c1)OCO2)C1CCN(Cc2cc3c(cc2O)OCO3)CC1	-16	-4	-5	-18	35*
CCOC(=O)CNC(=O)CSc1nnc(-c2ccco2)n1N	-7	0	-1	0	34*
COc1ccc(NS(=O)(=O)c2ccc(C)c(C(=O)NCC(c3ccco3)N(C)C)c2)cc1 (configuration not stated)	-4	1	-2	-19	23
C/C(=N\NC(=O)c1ccc(Cn2cc(Br)cn2)o1)c1cccc(NC(=O)C(C)(C)C)c1	-5	2	-1	22	8
O=C(CCn1c(=O)c2cccn2c2cccnc21)N1CCN(c2cccc(C(F)(F)F)c2)CC1	-7	-1	.	.	.
CC1=C(C(=O)N2CCCCC2)C(c2ccc(Cl)cc2)n2c(nc3ccccc32)N1 (configuration not stated)	17	0	.	.	.
Cc1ccccc1C(=O)NC(CC(C)C)C(=O)NN1C(=O)c2ccccc2C1=O (configuration not stated)	-3	0	-3	3	30*
O=C(COC(=O)CNC(=O)c1ccccc1)Nc1ccc(F)c([N+](=O)[O-])c1	8	0	-3	-6	34*
COc1ccc(C(=O)NCC(c2ccco2)N(C)C)cc1S(=O)(=O)NCc1ccc(Cl)cc1 (configuration not stated)	-24	0	-2	-39	78*
CCc1ccc(NC(=O)C2CCN(c3nnc(-n4c(C)ccc4C)s3)CC2)cc1	12	1	.	.	.
O=C(Nc1ccc(Br)cc1F)N1CCC2(CC1)Oc1ccccc1C(=O)N2Cc1ccccc1F	-2	1	.	.	.
